Measured values published in the supplement of paper PMC10849652.
Targets with a hit are over-represented here; the source holds about 8,800 in all. About 0.5% of all pairs of compound and target were hits.

Tests used:
Experiment in all cases: log2 fold change, soluble protein after heating vs DMSO (PISA); higher = thermal stabilisation; K562 lysate, 10 uM; active = over 0.2 and 3.5 SD of the protein, either way, in both replicates (recomputed)
lapatinib = compound: CS(=O)(=O)CCNCc1ccc(-c2ccc3ncnc(Nc4ccc(OCc5cccc(F)c5)c(Cl)c4)c3c2)o1 [lapatinib]
Procedure, shortened: (§1)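 Dounce homogenisation of K562 pellets in PBS pH 7.4 with 1 mM MgCl2 produced a crude extract, used at 1 mg/mL protein. Exposure to 10 μM compound lasted 30 min, and aliquots were then heated for 3 min across 48°C-58°C, pooled and brought to 0.5% NP-40 at 4°C. The supernatant after 21,000xg for 90 min was quantified by TMTpro 16plex LC-MS/MS with channel sums equalised. Duplicate values are given as log-two fold change in thermal stability relative to solvent controls.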

pictilisib = compound: CS(=O)(=O)N1CCN(Cc2cc3nc(-c4cccc5[nH]ncc45)nc(N4CCOCC4)c3s2)CC1 [pictilisib]
Procedure, shortened: as §1

crizotinib = compound: C[C@@H](Oc1cc(-c2cnn(C3CCNCC3)c2)cnc1N)c1c(Cl)ccc(F)c1Cl [crizotinib]
Procedure, shortened: as §1

[1] = compound: C[C@H](C1=CC=C(C=C1)C(=O)NC2=C3C=CNC3=NC=C2)N
Procedure, shortened: as §1

duvelisib = compound: C[C@H](Nc1ncnc2nc[nH]c12)c1cc2cccc(Cl)c2c(=O)n1-c1ccccc1 [duvelisib]
Procedure, shortened: as §1

gandotinib = compound: Cc1cc(Nc2cc(CN3CCOCC3)c3nc(C)c(Cc4ccc(Cl)cc4F)n3n2)n[nH]1 [gandotinib]
Procedure, shortened: as §1

tozasertib = compound: Cc1cc(Nc2cc(N3CCN(C)CC3)nc(Sc3ccc(NC(=O)C4CC4)cc3)n2)n[nH]1 [tozasertib]
Procedure, shortened: as §1

doramapimod = compound: Cc1ccc(-n2nc(C(C)(C)C)cc2NC(=O)Nc2ccc(OCCN3CCOCC3)c3ccccc23)cc1 [doramapimod]
Procedure, shortened: as §1

bafetinib = compound: Cc1ccc(NC(=O)c2ccc(CN3CC[C@H](N(C)C)C3)c(C(F)(F)F)c2)cc1Nc1nccc(-c2cncnc2)n1 [bafetinib]
Procedure, shortened: as §1

[2] = compound: Cc1cccc(CC(=O)N2CCc3c2ccc(-c2cn(C)c4ncnc(N)c24)c3F)n1
Procedure, shortened: as §1

Measured: log2 fold change

RIOK3 (UniProt O14730)
inactive: lapatinib 0.026 | pictilisib -0.032 | crizotinib -0.031 | [1] 0.021 | duvelisib -0.007 | gandotinib -0.009 | tozasertib -0.008 | doramapimod 0.036 | bafetinib -0.021 | [2] 0.008

RCAN1 (UniProt P53805)
inactive: lapatinib -0.017 | pictilisib -0.048 | crizotinib -0.127 | [1] -0.088 | duvelisib -0.012 | gandotinib 0.041 | tozasertib 0.017 | doramapimod -0.039 | bafetinib 0.123 | [2] -0.03

RAP1B (UniProt P61224)
Sequence of UniProt P61224 (P61224 whole entry, looked up): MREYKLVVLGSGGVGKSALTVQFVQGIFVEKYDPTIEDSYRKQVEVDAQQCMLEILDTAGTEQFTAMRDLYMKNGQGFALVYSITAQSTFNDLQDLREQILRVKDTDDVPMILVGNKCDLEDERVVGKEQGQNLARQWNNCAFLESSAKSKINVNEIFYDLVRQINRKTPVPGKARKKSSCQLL
inactive: lapatinib 0.009 | pictilisib -0.006 | crizotinib 0.008 | duvelisib -0.045 | gandotinib -0.036 | tozasertib 0 | doramapimod 0.017 | bafetinib 0.17 | [2] -0.021
active: [1] 0.215

RAB1B (UniProt Q9H0U4)
inactive: lapatinib 0.021 | pictilisib 0.053 | crizotinib 0.031 | duvelisib 0.033 | gandotinib 0.156 | tozasertib 0.011 | doramapimod -0.052 | bafetinib -0.038
active: [1] -0.35 | [2] 0.242

SAMHD1 (UniProt Q9Y3Z3)
Sequence of UniProt Q9Y3Z3 (Q9Y3Z3 whole entry, looked up): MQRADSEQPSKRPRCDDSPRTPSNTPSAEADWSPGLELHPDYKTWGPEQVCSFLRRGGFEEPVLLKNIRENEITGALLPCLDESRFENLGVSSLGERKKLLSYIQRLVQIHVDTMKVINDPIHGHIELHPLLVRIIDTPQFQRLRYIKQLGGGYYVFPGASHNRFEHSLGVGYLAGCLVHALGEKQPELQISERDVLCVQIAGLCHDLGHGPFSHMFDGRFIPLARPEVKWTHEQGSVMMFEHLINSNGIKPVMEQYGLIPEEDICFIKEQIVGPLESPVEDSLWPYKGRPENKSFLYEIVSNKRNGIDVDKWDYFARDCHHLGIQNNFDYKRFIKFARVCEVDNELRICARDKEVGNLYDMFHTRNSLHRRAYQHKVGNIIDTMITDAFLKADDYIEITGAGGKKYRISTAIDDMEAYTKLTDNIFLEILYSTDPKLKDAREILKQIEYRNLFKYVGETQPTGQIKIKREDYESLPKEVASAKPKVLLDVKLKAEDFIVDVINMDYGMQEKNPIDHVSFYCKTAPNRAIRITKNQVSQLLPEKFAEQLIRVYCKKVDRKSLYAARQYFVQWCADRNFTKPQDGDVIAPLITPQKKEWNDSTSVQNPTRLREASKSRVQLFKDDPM
inactive: lapatinib 0.02 | pictilisib -0.071 | crizotinib -0.033 | [1] -0.038 | duvelisib 0.013 | gandotinib -0.029 | tozasertib 0.032 | doramapimod -0.005 | bafetinib -0.071 | [2] 0.028

RAP1B (UniProt F5GZG1)
inactive: lapatinib 0.003 | pictilisib 0.02 | crizotinib -0.022 | [1] -0.313 | duvelisib 0.016 | gandotinib 0.127 | tozasertib 0.103 | doramapimod -0.115 | bafetinib -0.098 | [2] 0.201

RPS6KA1 (UniProt Q15418)
inactive: lapatinib -0.067 | pictilisib 0.08 | crizotinib -0.043 | [1] 0.007 | duvelisib 0.008 | gandotinib 0.05 | tozasertib 0.165 | doramapimod -0.039 | bafetinib -0.135 | [2] -0.172

RAD50 isoform 2 (UniProt Q92878)
inactive: lapatinib -0.012 | pictilisib -0.001 | crizotinib -0.025 | [1] 0.007 | duvelisib -0.019 | gandotinib -0.07 | tozasertib 0.011 | doramapimod -0.003 | bafetinib -0.004 | [2] 0.006

QRSL1 (UniProt Q9H0R6)
inactive: lapatinib 0.038 | pictilisib 0.044 | crizotinib 0.031 | [1] 0.105 | duvelisib 0.044 | gandotinib -0.04 | tozasertib 0.044 | doramapimod 0.003 | bafetinib -0.227 | [2] -0.022

RBM22 (UniProt Q9NW64)
Sequence of UniProt Q9NW64 (Q9NW64 whole entry, looked up): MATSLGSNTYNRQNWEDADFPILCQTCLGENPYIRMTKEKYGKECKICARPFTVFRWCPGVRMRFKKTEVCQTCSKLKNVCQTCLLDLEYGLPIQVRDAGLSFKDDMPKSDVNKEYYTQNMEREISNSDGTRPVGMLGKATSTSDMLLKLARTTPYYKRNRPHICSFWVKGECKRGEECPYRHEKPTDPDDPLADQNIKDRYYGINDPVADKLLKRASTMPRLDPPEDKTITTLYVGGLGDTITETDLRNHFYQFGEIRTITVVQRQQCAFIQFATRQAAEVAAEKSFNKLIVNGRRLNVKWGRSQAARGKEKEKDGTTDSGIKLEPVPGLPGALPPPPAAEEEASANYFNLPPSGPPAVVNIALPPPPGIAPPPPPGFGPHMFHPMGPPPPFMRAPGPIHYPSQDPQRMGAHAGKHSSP
inactive: lapatinib -0.01 | pictilisib -0.011 | crizotinib 0.038 | [1] 0.034 | duvelisib 0.008 | gandotinib -0.019 | tozasertib 0.026 | doramapimod 0.072 | bafetinib 0.001 | [2] -0.016

RAC2 (UniProt P15153)
inactive: lapatinib -0.057 | pictilisib 0.016 | crizotinib -0.018 | [1] -0.05 | duvelisib -0.026 | gandotinib -0.025 | tozasertib -0.062 | doramapimod -0.014 | bafetinib -0.042 | [2] 0.031

SCML2 (UniProt Q9UQR0)
inactive: lapatinib 0.035 | pictilisib -0.027 | crizotinib -0.022 | [1] 0.034 | duvelisib 0.006 | gandotinib -0.045 | tozasertib 0.029 | doramapimod 0 | bafetinib -0.017 | [2] -0.014

RALGAPB (UniProt Q86X10)
inactive: lapatinib 0.021 | pictilisib -0.062 | crizotinib -0.088 | [1] -0.09 | duvelisib 0.103 | gandotinib -0.06 | tozasertib 0.062 | doramapimod 0.046 | bafetinib -0.043 | [2] 0.103

RIOK1 (UniProt Q9BRS2)
active: [1] 0.92
inactive: lapatinib -0.044 | pictilisib 0.197 | crizotinib -0.015 | duvelisib 0.037 | gandotinib -0.138 | tozasertib 0.008 | doramapimod 0.025 | bafetinib -0.056 | [2] -0.134

RPN2 (UniProt P04844)
Sequence of UniProt P04844 (P04844 whole entry, looked up): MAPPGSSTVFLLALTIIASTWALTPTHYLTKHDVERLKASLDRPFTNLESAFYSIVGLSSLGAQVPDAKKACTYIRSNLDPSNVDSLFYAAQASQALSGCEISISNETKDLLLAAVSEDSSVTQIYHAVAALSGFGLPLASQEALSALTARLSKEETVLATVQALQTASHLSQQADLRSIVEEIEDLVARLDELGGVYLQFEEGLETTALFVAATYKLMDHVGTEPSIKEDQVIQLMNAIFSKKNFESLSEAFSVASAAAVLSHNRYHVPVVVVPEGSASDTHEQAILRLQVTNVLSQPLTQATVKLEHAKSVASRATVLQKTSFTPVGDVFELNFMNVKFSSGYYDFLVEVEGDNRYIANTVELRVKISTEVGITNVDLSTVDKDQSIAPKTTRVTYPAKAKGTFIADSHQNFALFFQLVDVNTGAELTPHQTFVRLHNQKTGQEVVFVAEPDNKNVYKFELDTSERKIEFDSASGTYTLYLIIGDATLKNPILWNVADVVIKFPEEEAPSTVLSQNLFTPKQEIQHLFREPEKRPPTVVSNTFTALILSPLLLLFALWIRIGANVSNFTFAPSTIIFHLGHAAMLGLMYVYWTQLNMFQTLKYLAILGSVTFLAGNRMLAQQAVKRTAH
inactive: lapatinib -0.048 | pictilisib -0.006 | crizotinib -0.004 | [1] -0.074 | duvelisib -0.003 | gandotinib 0.039 | tozasertib -0.003 | doramapimod 0 | bafetinib -0.032 | [2] 0.06

RBM8A (UniProt Q9Y5S9)
inactive: lapatinib 0.01 | pictilisib 0.017 | crizotinib 0.135 | duvelisib -0.014 | gandotinib -0.209 | tozasertib 0.06 | doramapimod -0.038 | bafetinib -0.017 | [2] -0.2
active: [1] 0.277

SCO2 (UniProt O43819)
Sequence of UniProt O43819 (O43819 whole entry, looked up): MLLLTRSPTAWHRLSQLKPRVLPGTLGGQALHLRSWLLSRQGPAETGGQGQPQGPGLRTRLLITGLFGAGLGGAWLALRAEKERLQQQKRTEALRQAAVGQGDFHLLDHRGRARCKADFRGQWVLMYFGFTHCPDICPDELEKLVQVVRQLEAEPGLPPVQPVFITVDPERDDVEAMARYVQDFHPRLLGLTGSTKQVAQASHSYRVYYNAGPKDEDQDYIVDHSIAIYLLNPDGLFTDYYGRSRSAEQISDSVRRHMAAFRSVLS
inactive: lapatinib 0.118 | pictilisib -0.057 | crizotinib 0.026 | [1] -0.163 | duvelisib 0.092 | gandotinib 0.048 | tozasertib -0.007 | doramapimod 0.002 | bafetinib 0.029 | [2] 0.101

RAD51C (UniProt O43502)
inactive: lapatinib -0.042 | pictilisib -0.023 | crizotinib -0.074 | [1] -0.006 | duvelisib 0.022 | gandotinib 0.065 | tozasertib -0.089 | doramapimod 0.074 | bafetinib -0.119 | [2] -0.044

SBF1 isoform 4 (UniProt O95248)
Sequence of UniProt O95248 (O95248 whole entry, looked up): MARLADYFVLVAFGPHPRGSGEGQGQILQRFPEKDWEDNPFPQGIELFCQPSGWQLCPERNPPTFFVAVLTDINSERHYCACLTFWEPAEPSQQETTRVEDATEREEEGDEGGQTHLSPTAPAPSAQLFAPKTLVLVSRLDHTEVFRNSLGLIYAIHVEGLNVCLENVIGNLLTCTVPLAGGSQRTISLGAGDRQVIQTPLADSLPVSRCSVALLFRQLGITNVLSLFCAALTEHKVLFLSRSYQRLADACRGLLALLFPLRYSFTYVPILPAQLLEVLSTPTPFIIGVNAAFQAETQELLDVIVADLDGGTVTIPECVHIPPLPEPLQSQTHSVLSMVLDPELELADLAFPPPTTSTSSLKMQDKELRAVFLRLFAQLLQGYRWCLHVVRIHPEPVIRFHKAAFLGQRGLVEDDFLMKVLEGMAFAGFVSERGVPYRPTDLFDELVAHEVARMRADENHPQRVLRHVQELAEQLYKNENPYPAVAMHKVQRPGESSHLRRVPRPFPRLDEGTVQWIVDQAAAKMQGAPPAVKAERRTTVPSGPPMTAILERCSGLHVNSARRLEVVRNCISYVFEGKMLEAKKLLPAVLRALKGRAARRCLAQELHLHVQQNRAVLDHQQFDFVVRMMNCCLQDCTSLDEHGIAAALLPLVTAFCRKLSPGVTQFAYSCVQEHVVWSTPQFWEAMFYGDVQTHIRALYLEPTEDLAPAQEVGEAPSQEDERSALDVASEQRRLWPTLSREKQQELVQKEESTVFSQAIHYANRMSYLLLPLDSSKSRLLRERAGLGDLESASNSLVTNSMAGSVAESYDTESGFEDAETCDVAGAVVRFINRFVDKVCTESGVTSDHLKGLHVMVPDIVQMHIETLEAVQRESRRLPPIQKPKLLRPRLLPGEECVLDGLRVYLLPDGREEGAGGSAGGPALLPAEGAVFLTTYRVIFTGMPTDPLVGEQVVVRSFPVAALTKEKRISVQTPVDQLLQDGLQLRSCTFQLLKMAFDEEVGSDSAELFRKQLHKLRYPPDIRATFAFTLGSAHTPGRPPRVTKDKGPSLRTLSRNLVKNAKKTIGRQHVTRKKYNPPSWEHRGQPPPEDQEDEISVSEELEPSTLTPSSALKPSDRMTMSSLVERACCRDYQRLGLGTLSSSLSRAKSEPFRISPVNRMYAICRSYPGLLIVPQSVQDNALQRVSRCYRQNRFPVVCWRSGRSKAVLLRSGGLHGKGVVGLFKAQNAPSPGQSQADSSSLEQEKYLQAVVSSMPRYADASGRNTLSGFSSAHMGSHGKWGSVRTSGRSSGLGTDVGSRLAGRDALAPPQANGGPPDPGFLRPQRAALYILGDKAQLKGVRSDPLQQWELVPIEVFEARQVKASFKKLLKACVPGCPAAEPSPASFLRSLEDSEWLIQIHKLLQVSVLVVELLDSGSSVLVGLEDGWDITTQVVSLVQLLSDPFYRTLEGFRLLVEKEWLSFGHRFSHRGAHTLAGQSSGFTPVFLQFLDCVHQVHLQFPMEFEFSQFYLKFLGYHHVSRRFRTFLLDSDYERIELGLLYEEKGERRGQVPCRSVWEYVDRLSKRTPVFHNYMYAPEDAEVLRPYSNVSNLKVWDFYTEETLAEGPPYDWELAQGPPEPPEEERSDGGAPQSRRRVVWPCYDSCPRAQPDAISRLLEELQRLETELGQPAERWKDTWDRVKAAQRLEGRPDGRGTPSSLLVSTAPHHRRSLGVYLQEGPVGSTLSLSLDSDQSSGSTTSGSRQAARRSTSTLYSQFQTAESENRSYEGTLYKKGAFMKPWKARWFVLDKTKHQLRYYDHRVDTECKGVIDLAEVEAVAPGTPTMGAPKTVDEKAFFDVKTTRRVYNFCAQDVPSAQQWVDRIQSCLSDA
inactive: lapatinib -0.029 | pictilisib -0.075 | crizotinib 0.088 | [1] 0.07 | duvelisib -0.039 | gandotinib -0.066 | tozasertib 0 | doramapimod -0.004 | bafetinib -0.061 | [2] 0.006

SCD (UniProt O00767)
inactive: lapatinib 0.059 | pictilisib 0 | crizotinib -0.08 | duvelisib 0.067 | gandotinib 0.155 | tozasertib 0.065 | doramapimod 0.077 | bafetinib -0.053 | [2] 0.273
active: [1] -0.443

RRM1 (UniProt P23921)
inactive: lapatinib 0.003 | pictilisib 0.01 | crizotinib -0.025 | [1] -0.004 | duvelisib -0.052 | gandotinib -0.028 | tozasertib -0.036 | doramapimod -0.017 | bafetinib -0.018 | [2] 0.001

RETSAT (UniProt Q6NUM9)
inactive: lapatinib 0.056 | pictilisib -0.048 | crizotinib -0.329 | [1] -0.159 | duvelisib 0.039 | gandotinib 0.167 | tozasertib -0.024 | doramapimod 0.006 | bafetinib -0.097 | [2] 0.391

SDHA (UniProt P31040)
Sequence of UniProt P31040 (P31040 whole entry, looked up): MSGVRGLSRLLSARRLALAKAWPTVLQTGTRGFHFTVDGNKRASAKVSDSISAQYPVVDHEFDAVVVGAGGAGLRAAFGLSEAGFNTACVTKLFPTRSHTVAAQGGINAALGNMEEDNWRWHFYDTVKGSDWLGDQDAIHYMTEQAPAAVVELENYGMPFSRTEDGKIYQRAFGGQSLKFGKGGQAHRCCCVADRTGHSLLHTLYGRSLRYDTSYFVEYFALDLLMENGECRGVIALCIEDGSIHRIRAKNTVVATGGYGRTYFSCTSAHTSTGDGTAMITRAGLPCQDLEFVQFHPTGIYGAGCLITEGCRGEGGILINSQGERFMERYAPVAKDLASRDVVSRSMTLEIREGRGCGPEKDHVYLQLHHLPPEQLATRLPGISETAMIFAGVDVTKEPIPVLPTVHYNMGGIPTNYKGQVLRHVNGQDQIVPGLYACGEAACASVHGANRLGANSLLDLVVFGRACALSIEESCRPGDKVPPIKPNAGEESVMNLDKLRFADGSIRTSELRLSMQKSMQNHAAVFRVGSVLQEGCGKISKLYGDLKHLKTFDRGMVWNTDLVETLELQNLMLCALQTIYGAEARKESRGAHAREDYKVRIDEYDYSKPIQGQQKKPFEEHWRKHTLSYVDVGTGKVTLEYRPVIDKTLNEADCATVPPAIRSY
inactive: lapatinib 0.004 | pictilisib -0.011 | crizotinib -0.008 | [1] -0.004 | duvelisib 0.013 | gandotinib 0.03 | tozasertib 0.006 | doramapimod 0.024 | bafetinib 0.026 | [2] -0.017

RAB8B (UniProt Q92930)
inactive: lapatinib 0.065 | pictilisib -0.018 | crizotinib 0.034 | [1] 0.037 | duvelisib 0.098 | tozasertib 0.003 | doramapimod -0.013 | bafetinib 0.088 | [2] -0.079
active: gandotinib -0.289

SAMD4A (UniProt Q9UPU9)
inactive: lapatinib 0.282 | pictilisib 0.047 | crizotinib -0.041 | [1] -0.064 | duvelisib -0.046 | gandotinib -0.036 | tozasertib 0.088 | doramapimod 0.019 | bafetinib -0.215 | [2] 0.101

SESN2 (UniProt P58004)
inactive: lapatinib -0.085 | pictilisib -0.047 | crizotinib -0.042 | [1] 0.041 | duvelisib 0.047 | gandotinib 0.038 | tozasertib -0.006 | doramapimod -0.031 | bafetinib -0.15 | [2] 0.003

RNPS1 (UniProt Q15287)
Sequence of UniProt Q15287 (Q15287 whole entry, looked up): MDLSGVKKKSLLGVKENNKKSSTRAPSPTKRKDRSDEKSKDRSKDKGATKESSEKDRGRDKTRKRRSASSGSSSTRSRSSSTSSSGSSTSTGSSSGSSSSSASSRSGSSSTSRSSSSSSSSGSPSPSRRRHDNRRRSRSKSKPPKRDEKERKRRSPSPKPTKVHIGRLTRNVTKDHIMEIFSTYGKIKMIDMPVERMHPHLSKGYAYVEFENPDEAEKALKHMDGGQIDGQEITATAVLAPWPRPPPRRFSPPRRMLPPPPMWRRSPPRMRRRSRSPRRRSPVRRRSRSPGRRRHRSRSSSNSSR
inactive: lapatinib 0.025 | pictilisib 0.044 | [1] -0.02 | duvelisib 0.038 | gandotinib 0 | tozasertib 0.042 | doramapimod -0.057 | bafetinib -0.009 | [2] -0.001
active: crizotinib 0.254

RNF213, A0A0A0MTC1
inactive: lapatinib -0.012 | pictilisib -0.014 | crizotinib -0.064 | [1] -0.043 | duvelisib 0.008 | gandotinib -0.123 | tozasertib 0.043 | doramapimod 0.033 | bafetinib -0.066 | [2] 0.052

RCC1 isoform 2 (UniProt P18754)
inactive: lapatinib -0.018 | pictilisib 0.009 | crizotinib -0.063 | [1] -0.019 | duvelisib 0.017 | gandotinib -0.066 | tozasertib 0.011 | doramapimod -0.017 | bafetinib -0.01 | [2] 0.034

SCO1 (UniProt O75880)
inactive: lapatinib 0.021 | pictilisib -0.046 | crizotinib -0.046 | [1] -0.022 | duvelisib -0.014 | gandotinib 0.047 | tozasertib 0.01 | doramapimod 0.026 | bafetinib 0.048 | [2] 0.073
